# Laboratory results as given in the supplement of paper PMC6992640.
# ± gives the standard deviation of the averaged measurements.
# Key:
# Test in all cases: cell viability (% of vehicle); higher = less cytotoxic
# Details in all cases: 10 µM; 72 h
# HCI01 = tested on: HCI01 (cells of a triple-negative basal-like breast cancer xenograft)
# HCI03 = tested on: HCI03 (cells of an ER-positive luminal breast cancer xenograft)
# HCI09 = tested on: HCI09 (cells of a triple-negative luminal androgen receptor type breast cancer xenograft)
# HCI11 = tested on: HCI11 (cells of an ER-positive luminal breast cancer xenograft)
# HCI16 = tested on: HCI16 (cells of a triple-negative basal-like breast cancer xenograft)
# UCD52 = tested on: UCD52 (cells of a triple-negative basal-like breast cancer xenograft)
# WHIM2 = tested on: WHIM2 (cells of a triple-negative basal-like breast cancer xenograft)
# WHIM30 = tested on: WHIM30 (cells of a triple-negative basal-like breast cancer xenograft)
# HCI13 = tested on: HCI13 (cells of an ER-positive luminal breast cancer xenograft)
# 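Also: PDX cells carrying CMV promoter-driven luciferase, viability read as total photon flux per second by IVIS imaging following D-luciferin, vehicle control 0.1% DMSO.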
SMILES,cell viability (HCI01),cell viability (HCI03),cell viability (HCI09),cell viability (HCI11),cell viability (HCI16),cell viability (UCD52),cell viability (WHIM2),cell viability (WHIM30),cell viability (HCI13)
N=C(N)NCCCC[C@@H]1NC(=O)CCSSC[C@@H](C(N)=O)NC(=O)[C@@H]2CCCN2C(=O)[C@H](Cc2c[nH]c3ccccc23)NC(=O)[C@H](CC(=O)O)NC(=O)CNC1=O [Eptifibatide],101 ± 25,148,120 ± 79,93.4,194,123 ± 15,101 ± 13,138 ± 4.8,–
Cc1onc(-c2ccccc2)c1C(=O)NC1C(=O)N2C1SC(C)(C)C2C(=O)[O-].O.[Na+] (stereo not drawn) [Oxacillin sodium monohydrate],114 ± 12,150,116 ± 24,110,127,105 ± 5,91 ± 13,168 ± 8.6,–
C#CC1(O)CCC2C3CCC4=CC(=O)CCC4C3CCC21C (stereo not drawn) [Norethindrone],91.4 ± 26,134,93.6 ± 6.6,97.8,128,93.3 ± 11,93.1 ± 21,–,–
CCCCCC(O)C=CC1C(O)CC(=O)C1CCCCCCC(=O)O (stereo not drawn) [Alprostadil],86.5 ± 76,124,145 ± 75,104,175,124 ± 2.3,147 ± 12,141 ± 4.9,–
O=C(NS(=O)(=O)c1ccc(Br)s1)c1ccc(Cl)cc1Cl [Tasisulam],183 ± 32,126,84.1 ± 17,148,–,115 ± 25,167 ± 16,172 ± 15,158 ± 6
CC(=O)O[C@@]12CO[C@@H]1C[C@H](O)[C@@]1(C)C(=O)[C@H](O)C3=C(C)[C@@H](OC(=O)[C@H](O)[C@@H](NC(=O)OC(C)(C)C)c4ccccc4)C[C@@](O)([C@@H](OC(=O)c4ccccc4)[C@H]21)C3(C)C [Docetaxel],154 ± 26,106,99.9 ± 18,124,–,82 ± 10,96.3 ± 7.4,134 ± 5.3,116 ± 22
O=C(Nc1cccc2c(=O)cc(-c3nn[nH]n3)oc12)c1ccc(OCCCCc2ccccc2)cc1 [Pranlukast],96.3 ± 9.7,97.5,64 ± 5.3,101,147,102 ± 2.1,65.3 ± 11,152 ± 11,–
C=CCNC1=C2CC(C)CC(OC)C(O)C(C)C=C(C)C(OC(N)=O)C(OC)C=CC=C(C)C(=O)NC(=CC1=O)C2=O (stereo not drawn),105 ± 37,57.1,26.7 ± 0.77,72.5,106,91.6 ± 5.4,63.25 ± 0.14,85.1 ± 8.4,–
CCC1OC(=O)C(C)C(OC2CC(C)(OC)C(O)C(C)O2)C(C)C(OC2OC(C)CC(N(C)C)C2O)C(C)(O)CC(C)CN(C)C(C)C(O)C1(C)O (stereo not drawn) [Azithromycin],145 ± 30,137,116 ± 5.9,121,124,105 ± 26,114.9 ± 1.1,119 ± 24,–
O=c1c(O)c(-c2ccc(O)c(O)c2)oc2cc(O)cc(O)c12 [Quercetin],124 ± 46,123,141 ± 4.7,99.2,151,102 ± 1.3,107.1 ± 0.64,128 ± 17,–
CC(NCCc1ccc(O)cc1)C(O)c1ccc(O)cc1.Cl (stereo not drawn) [Ritodrine HCl],111 ± 11,116,101 ± 21,106,111,86.3 ± 4.5,97.8 ± 37,111 ± 4.8,–
Cc1cc(Nc2cc(CN3CCOCC3)c3nc(C)c(Cc4ccc(Cl)cc4F)n3n2)n[nH]1,142 ± 56,116,64.3 ± 15,196,199,103 ± 19,–,–,–
CCC(=O)OC1(C(=O)CCl)C(C)CC2C3CCC4=CC(=O)C=CC4(C)C3(F)C(O)CC21C (stereo not drawn) [Clobetasol propionate],116 ± 22,125,116 ± 54,132,196,142 ± 10,91 ± 25,–,–
CC(C)Cn1cnc2c(N)nc3ccccc3c21 [Imiquimod],92.9 ± 12,109,72.71 ± 0.55,42.7,–,76.7 ± 1.4,115 ± 14,116 ± 8,91 ± 20
CCC1C(=O)N(C)c2cnc(Nc3ccc(C(=O)NC4CCC(N5CCN(CC6CC6)CC5)CC4)cc3OC)nc2N1C(C)C (stereo not drawn) [BI6727 (Volasertib)],82.6 ± 50,85.1,26.4 ± 0.95,115,–,116 ± 4.4,43.5 ± 8.7,176.9 ± 1.6,84.6 ± 29
O=C(Nc1c(Cl)cncc1Cl)c1ccc(OC(F)F)c(OCC2CC2)c1 [Roflumilast],150 ± 8.4,145,118 ± 55,124,196,119 ± 10,104 ± 15,151 ± 5.7,–
Cl.O=C(CCCN1CCC(O)(c2ccc(Cl)cc2)CC1)c1ccc(F)cc1 [Haloperidol hydrochloride],114 ± 14,99.6,103 ± 31,106,127,63.4 ± 4.9,114 ± 6.5,60.2 ± 8.8,–
CCCC(NC(=O)C1C2CCCC2CN1C(=O)C(NC(=O)C(NC(=O)c1cnccn1)C1CCCCC1)C(C)(C)C)C(=O)C(=O)NC1CC1 (stereo not drawn) [Telaprevir (VX-950)],154 ± 43,102,80.2 ± 12,–,144,123 ± 6.4,96.2 ± 12,165 ± 15,96.4 ± 12
Nc1nnc(-c2cccc(Cl)c2Cl)c(N)n1 [Lamotrigine],95 ± 12,155,134 ± 32,89.9,128,112 ± 15,96.1 ± 13,175 ± 4.1,–
